Assay outcomes (PubChem)
Nrf2 block: Nrf2 qHTS screen for inhibitors; hit rate 2.1% among 360,000; A549 ARE-Fluc reporter, luciferase luminescence, 18-24 h; Potency, µM (titrated, usually from 46 µM), usual class: inhibitors; also: nearly all actives have a fitted effect of over 60% in size
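Nrf2 activity is the BugLite luminescence, read 15 min after reagent at room temperature, following CellTiter-Fluor cytotoxicity readout (30 min, 37C). Compound titrations were applied for 18-24 h to 5000 A549 ARE_Fluc cells/well in 5% FBS OPTI-MEM.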
A549 tox-1: Nrf2 qHTS screen for inhibitors: counterscreen for cytotoxicity. A549 ARE-Fluc cells, CellTiter-Fluor viability, 18-24 h. Potency, µM (series often up to 46 µM), hits mostly inhibitors. hit rate 0.16% among 390,000
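A549 ARE-Fluc cells in 5% FBS OPTI-MEM, 5000 cells/well, rested 2 h then exposed to compounds in concentration-response for 18-24 h at 37 °C. Viability by CellTiter-Fluor fluorescence (Ex 405/Em 525) after 30 min; luciferase luminescence (BugLite, 15 min, RT) read afterwards.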
PINK1 modulator: A Quantitative High throughput Screen to Identify Chemical Modulators of PINK1 Expression; hit rate 0.2% among 410,000; Potency, µM (series often up to 76.6 µM), hits mostly activators; AID 624263, 2012; PINK1 immunofluorescence, high-content cytometry, 24 h; active = well fitted activation curve with a large enough effect; inconclusive = small, poorly fitted or top-dose-only effect; cell line not stated here; also: nearly all actives have a fitted effect of over 65% in size
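PINK1 protein level read as immunofluorescence by microplate cytometer in a fixed, stained stable cell line after 24 h exposure to five compound concentrations, with CCCP as control.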
Nrf2 ARE act: qHTS of Nrf2 Activators; Potency, µM (series often up to 46.1 µM), most hits filed as activators; AREc32 ARE-luciferase reporter (MCF7-derived line), luminescence, 24 h; hit rate 0.31% among 410,000; AID 624171, 2012; also: nearly all actives have a fitted effect of over 65% in size
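AREc32_Fluc, 1000 cells/well, OPTI-MEM + 5% FBS, o/n 37 deg C 5% CO2; 23 nL cpd by pin tool, 24 hr; Steady-Glo 30 min RT, luminescence.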
Epigenetic derep: Quantitative High-Throughput Screen for Regulators of Epigenetic Control. murine LDR cells, GFP reporter derepression, 30 h. Potency, µM (top dose mostly 53.9 µM), hits mostly activators. hit rate 0.2% among 280,000. AID 1865, 2009; also: nearly all actives have a fitted effect of over 60% in size
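Reporter derepression read as number of fluorescent GFP-positive objects, 20-120 um in size, counted by laser-scanning cytometer. Mouse LDR line with an epigenetically silenced CMV-GFP locus; compound incubation 30 h, 37 C.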
FLuc counter 3: Nrf2 qHTS screen for inhibitors: Purified Fluc Biochemical Counterscreen for Hit Validation; shares compounds with Nrf2 block; purified firefly luciferase, luminescence inhibition; Potency, µM (doses to about 57.5 µM), usual class: inhibitors; hit rate 4% among 1,400; AID 720522, 2013; also: nearly all actives have a fitted effect of over 65% in size
Target sequence (P08659 whole entry, looked up): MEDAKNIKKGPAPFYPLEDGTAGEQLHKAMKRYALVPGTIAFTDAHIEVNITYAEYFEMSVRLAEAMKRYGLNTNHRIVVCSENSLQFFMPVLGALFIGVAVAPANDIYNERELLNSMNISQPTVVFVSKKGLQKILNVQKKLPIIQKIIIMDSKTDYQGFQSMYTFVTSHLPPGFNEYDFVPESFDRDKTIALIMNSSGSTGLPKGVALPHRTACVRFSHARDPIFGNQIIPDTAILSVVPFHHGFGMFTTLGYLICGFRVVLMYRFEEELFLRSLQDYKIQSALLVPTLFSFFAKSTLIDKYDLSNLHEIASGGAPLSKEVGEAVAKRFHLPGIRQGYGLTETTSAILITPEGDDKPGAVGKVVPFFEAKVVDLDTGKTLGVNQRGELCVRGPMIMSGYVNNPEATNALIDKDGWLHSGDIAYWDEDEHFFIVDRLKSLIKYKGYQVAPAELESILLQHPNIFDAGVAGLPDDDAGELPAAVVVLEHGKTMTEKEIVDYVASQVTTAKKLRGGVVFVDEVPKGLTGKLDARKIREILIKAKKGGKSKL
A549 tox-2: Nrf2 qHTS screen for inhibitors: A549 ARE-Fluc Cytotoxicity Counterscreen for Hit Validation; shares compounds with Nrf2 block; A549 ARE-Fluc cells, cytotoxicity counterscreen; Potency, µM (titrated, usually from 46.1 µM), usual class: inhibitors; hit rate 2% among 1,400; AID 720523, 2013;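 also: cells exposed to compounds for 18 to 24 hours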
Nrf2 ARE inh: Nrf2 qHTS screen for inhibitors: Nrf2 A549 ARE-Fluc Confirmation Assay for Hit Validation | A549 ARE-firefly luciferase reporter, luminescence | Potency, µM (top dose mostly 46.1 µM), usual class: inhibitors | shares compounds with Nrf2 block | hit rate 74% among 1,400; also: nearly all actives have a fitted effect of over 65% in size
Numbers stand for hits; - = inactive; ? = inconclusive; . = no result shown; [ ] = remark or other dose. Most compounds without a hit are left out; they make up all but 2.4% or so of the library. Unless noted, calls follow the shape of the dose curve; as a rule, active = well fitted curve in the direction sought with a large enough effect; inconclusive = small, poorly fitted or top-dose-only effect, or another doubt; inactive = no such curve, though single readings can be large; an effect the other way counts as inactive or inconclusive.

SMILES	Nrf2 block	A549 tox-1	PINK1 modulator	Nrf2 ARE act	Epigenetic derep	FLuc counter 3	A549 tox-2	Nrf2 ARE inh
COc1ccc(/C=C/c2cc(-c3ccc(C)cc3)o[n+]2C)cc1	8.2µM	?	?	-	-	-	?	2.9µM
COc1cc(OC)c(/C=C/c2cc3ccccc3c[n+]2C)c(OC)c1	.	.	11.2µM	.	.	-	?	4.61µM
CC1CN(C(=O)c2cc(S(=O)(=O)N3CCN(c4ccccc4)CC3)ccc2Cl)CC(C)O1 (configuration not stated)	?	-	-	-	.	.	.	.
COc1ccc(NC(=O)CN2CCCN(S(=O)(=O)c3ccc(F)cc3)CC2)c(OC)c1	?	-	-	-	-	.	.	.
Nc1ccc(/C=C/c2nccc3ccccc23)cc1	.	.	-	.	.	2.7µM	-	?
N=c1ccn2c(n1)O[C@H]1[C@H](O)[C@@H](CO)O[C@H]12	0.18µM	-	-	-	-	-	-	0.092µM
O=C(CSc1c2c(nc3ccc(Cl)cc13)CCCC2)N1CCN(c2cccc(Cl)c2)CC1	9.2µM	-	-	-	-	-	?	?
Cc1ccc2nc(-c3ccc(C)c(NC(=O)COc4ccc(Cl)cc4)c3)oc2c1	.	.	-	.	.	.	.	.
O=C(c1cc(COc2ccc3ncccc3c2)on1)N1CCCCCC1	3.66µM	-	-	-	-	?	-	6.51µM
CCc1nc(C)cn1S(=O)(=O)c1ccc(Cl)c(Cl)c1OC	5.8µM	-	-	-	-	-	-	5.8µM
Cc1ccc(NC(=O)c2cccc(S(=O)(=O)N3CCCC3)c2)nc1	?	-	-	-	.	.	.	.
COc1ccc([C@@]23Oc4cc(OC)cc(OC)c4[C@]2(O)[C@H](O)[C@H](C(=O)N(C)C)[C@H]3c2ccccc2)cc1	0.021µM	?	-	-	.	-	?	0.015µM
Cc1cc(C(=O)NC2CCCc3c2cnn3-c2cccc(C)c2C)n(C)n1 (configuration not stated)	0.21µM	-	-	-	.	-	?	0.021µM
Cc1ccc2c(c1)S/C(=C/c1ccc[n+](C)c1)N2CCO	2.6µM	-	-	-	-	-	-	6.5µM
O=C(NCCCn1ccnc1)c1ccc(N2CCCCCC2)c([N+](=O)[O-])c1	2.9µM	-	-	-	-	-	-	-
COc1cccc(CN(C)C(=O)c2cc(COc3ccc4ncccc4c3)on2)c1	3.66µM	?	-	-	-	-	-	7.31µM
CCOC(=O)COc1ccc(/C=C(\C#N)c2nc3ccc(C)cc3[nH]2)cc1OC	-	?	-	-	-	.	.	.
O=C(NCCOCCn1c(=O)oc2ccccc21)Nc1ccc(F)cc1F	-	-	-	-	-	.	.	.
O=C(CSc1nc2ccccc2c(=O)n1-c1ccccc1)N1CCc2ccccc2C1	?	-	-	-	-	.	.	.
N/C(=N\OC(=O)N1CCOCC1)c1ccc(Cl)cc1	-	-	-	-	-	.	.	.
COc1ccccc1C(=O)Nc1nc2ccccc2[nH]1	?	-	-	-	.	.	.	.
COc1ccc(C(=O)NC(c2ccccc2Cl)c2cc(Cl)c3cccnc3c2O)cc1 (configuration not stated)	4.11µM	?	-	-	-	-	-	4.61µM
CCn1cc(C(=O)NCc2ccco2)c(=O)c2cc(S(=O)(=O)N3CCCCCC3)ccc21	?	-	-	-	-	.	.	.
CCCNC(=S)N1CCN(c2nc(-c3cccc(OC)c3)cs2)CC1	?	-	-	-	.	.	.	.
Cc1nnsc1C(=O)NC1CCCc2c1cnn2-c1cc(F)cc(F)c1 (configuration not stated)	?	-	-	-	.	.	.	.
SMILES	Nrf2 block	A549 tox-1	PINK1 modulator	Nrf2 ARE act	Epigenetic derep	FLuc counter 3	A549 tox-2	Nrf2 ARE inh
COc1ccc(-c2c[n+]3c(n2-c2ccccc2)SCC3)cc1	2.1µM	-	-	-	-	-	-	7.3µM
Cn1c2ccccc2c(=O)c2cc(C#CC3(O)CCCCC3)ccc21	?	-	-	-	.	.	.	.
Cc1ccnc2ccc3ccccc3c12	.	.	.	.	.	-	-	6.51µM
COc1ccc(S(=O)(=O)N2CCCCC2)cc1NC(=O)CNc1ccccc1C(C)=O	?	-	-	-	.	.	.	.
Cc1ccc(Cc2nc3ccccc3nc2SCC(=O)N2CCCCC2C)cc1 (configuration not stated)	.	-	?	-	-	.	.	.
COC(=O)CSc1ncnc2c1sc1nc3c(cc12)COC(C)(C)C3	2.9µM	-	-	-	-	?	-	7.3µM
CCc1cccc(NC(=O)C2CCN(S(=O)(=O)c3ccc4c(c3)CC(C)N4C(C)=O)CC2)c1 (configuration not stated)	7.31µM	-	-	-	.	-	-	9.2µM
CN(C)/[N+]([O-])=N\Oc1cc(OC(=O)c2ccc(N)cc2)c([N+](=O)[O-])cc1[N+](=O)[O-]	.	.	-	.	.	.	.	.
CCNc1ncc2nc(-c3cccs3)c(=O)n(CCC#N)c2n1	.	.	-	.	.	.	.	.
CC(=O)c1c(C)[nH]c(C(=O)OCC(=O)Nc2ccc(Cl)c(S(=O)(=O)N(C)C)c2)c1C	9.2µM	-	-	-	-	-	-	9.2µM
CC[C@]12c3[nH]c4ccc(Cl)cc4c3CCN1C(=O)[C@@H](CC(=O)NC/C=C(\C)CCC=C(C)C)C[C@@H]2C(=O)N1CCN(C(=O)c2ccco2)CC1	6.5µM	?	?	-	.	-	?	16µM
CC(=O)N1c2ccc(S(=O)(=O)N3CCC(C(=O)Nc4ccc(F)cc4)CC3)cc2CC1C (configuration not stated)	?	-	-	-	.	.	.	.
Cn1cnnc1SCC(=O)Nc1sc2c(c1C#N)CCCCC2	?	-[1.84 µM]	?	-	-	.	.	.
Cc1cccc(C)c1NC(=O)CN(C)C(=O)c1cccc(S(=O)(=O)N2CCN(c3ccccc3)CC2)c1	-	-	-	-	.	.	.	.
CCn1nc(C)c(CN2Cc3ccccc3OC(c3ccccc3OC)C2)c1C (configuration not stated)	.	.	-	.	.	.	.	.
CCOC(=O)c1cnc(N)nc1-c1ccccc1	-	-	-	-	.	.	.	.
O=C(NC(=S)Nc1ccc(F)c(Cl)c1)C1CC1	-	-	-	-	.	.	.	.
CCNC(=O)CC1C(=O)N(c2ccc(F)cc2)C(=O)N1Cc1ccc(OC)c(OC)c1 (configuration not stated)	-	-	-	-	-	.	.	.
Cc1cc(C)nc(SCc2ccc(C(=O)NNC(=O)Nc3cccc(Cl)c3)cc2)n1	9.2µM	?	-	-	-	-	?	15µM
Cc1cc(C)c2nc(NNC(=O)c3ccc(S(=O)(=O)N4CCCC(C)C4)cc3)sc2c1 (configuration not stated)	4.1µM	?	-	-	-	-	-	6.5µM
COc1ccc(CNC(=O)c2cc3c(C)nc4ccccc4c3o2)c(OC)c1	5.2µM	-	-	-	-	-	-	.
COc1ccccc1C1CN(CCNC(=O)c2sccc2Cl)Cc2ccccc2O1 (configuration not stated)	.	.	-	.	.	.	.	.
CN(c1ccccc1)S(=O)(=O)c1ccc(Cl)c(C(=O)Nc2ccncc2)c1	8.2µM	-	-	-	.	-	-	?
O=C1Nc2ccc(Br)cc2C1(O)c1ccccc1 (configuration not stated)	-	-	-	-	.	.	.	.
CCCCCCCCCCCCCCCC(=O)Nc1ccn(C2OC(CO)C(O)C2O)c(=O)n1 (configuration not stated)	?	-	-	-	.	-	-	0.82µM
